From the antibiotic and cytotoxicity screens of Wong et al. (2023)
About 1,500 (3.8%) of roughly 39,000 compounds were called active. Shown is part of a subset that was picked to be rich in actives.

tested on: HSkMC (human skeletal muscle cells); test: cytotoxicity call (relative viability < 0.9); settings: 10 µM

Compound	cytotoxicity call
C[C@H]1CN([C@@H](C)CO)C(=O)Cc2cc(NC(=O)c3ccncc3)ccc2O[C@@H]1CN(C)S(=O)(=O)c1ccc(Cl)cc1	inactive
COc1cc(Nc2c(C#N)cnc3cc(OCCCN4CCN(C)CC4)c(OC)cc23)c(Cl)cc1Cl	inactive
C[C@H](CO)N1C[C@H](C)[C@H](CN(C)C(=O)C2CCCCC2)Oc2cc(C#Cc3ccncc3)ccc2S1(=O)=O	inactive
C[C@H](CO)N1C[C@H](C)[C@H](CN(C)C(=O)NC2CCCCC2)Oc2cc(-c3cccnc3)ccc2S1(=O)=O	inactive
C[C@@H]1CN([C@@H](C)CO)C(=O)Cc2cc(NC(=O)CCC(F)(F)F)ccc2O[C@H]1CN(C)Cc1ccc(-c2ccccc2)cc1	active
C[C@H](CO)N1C[C@H](C)[C@@H](CN(C)C(=O)Nc2cccc3ccccc23)Oc2ccc(NC(=O)Nc3ccc(F)cc3)cc2C1=O	inactive
C[C@@H]1O[C@H](O[C@H]2[C@H](OC(=O)[C@]34CCC(C)(C)C[C@@H]3C3=CC[C@@H]5[C@@]6(C)CC[C@H](O[C@@H]7O[C@@H](C)[C@H](O[C@@H]8OC[C@@H](O)[C@H](O)[C@H]8O)[C@@H](O)[C@H]7O)C(C)(C)[C@@H]6CC[C@@]5(C)[C@]3(C)C[C@@H]4O)OC[C@H](O)[C@H]2O)[C@H](O)[C@H](O)[C@H]1O[C@@H]1O[C@H](CO)[C@@H](O)[C@H](O)[C@H]1O	inactive
C[C@H](CO)N1C[C@H](C)[C@H](CN(C)C(=O)Nc2ccnc(N3CCOCC3)c2)OCc2cn(nn2)CCCC1=O	inactive
O=C(Nc1cc(Cl)ccc1Cl)c1cc(Cl)ccc1NS(=O)(=O)c1ccc(Cl)c([N+](=O)[O-])c1	inactive
CCC(=O)N[C@@H]1CC[C@H](CC(=O)OC)O[C@@H]1CO	inactive
C[C@@H]1CCCCO[C@H](CN(C)CC2CCCCC2)[C@@H](C)CN([C@H](C)CO)C(=O)c2cc(NC(=O)Nc3ccccc3)ccc2O1	inactive
COc1cc2nc(N3CCN(C(=O)c4ccco4)CC3)nc(N)c2cc1OC.Cl	inactive
CC1OC(OC2C(O)CC(OC3C(O)CC(OC4CCC5(C)C(CCC6C5CCC5(C)C(C7=CC(=O)OC7)CCC65O)C4)OC3C)OC2C)CC(O)C1O (centres undefined)	active
C[C@H]1CN([C@@H](C)CO)C(=O)c2c(c3ccccc3n2C)-c2ccccc2CO[C@@H]1CN(C)Cc1ccccc1	inactive
COc1ccc(CN(C)C[C@H]2Oc3c(NS(C)(=O)=O)cccc3C(=O)N([C@H](C)CO)C[C@H]2C)cc1	inactive
COc1ccc2c3c([nH]c2c1)[C@H](CO)N(Cc1ccc(cc1)Cl)C[C@]13CCN(CC1)Cc1ccccc1	active
COC1=C(OC)C(=O)C(CCCCCCCCCC[P+](c2ccccc2)(c2ccccc2)c2ccccc2)=C(C)C1=O	active
COc1ccc(NC(=O)N(C)C[C@H]2OCCCC[C@H](C)Oc3ccc(NC(=O)c4ccncc4)cc3C(=O)N([C@H](C)CO)C[C@@H]2C)cc1	inactive
Cc1ccc(S(=O)(=O)N(C)C[C@H]2OCCCC[C@H](C)Oc3ccc(NC(=O)Nc4ccc(F)cc4)cc3C(=O)N([C@H](C)CO)C[C@@H]2C)cc1	inactive
C[C@@H]1O[C@@H](O[C@H]2[C@H](O)[C@@H](O)[C@H](OC(=O)[C@]34CCC(C)(C)C[C@H]3C3=CC[C@H]5[C@@]6(C)CC[C@H](O[C@@H]7O[C@H](C(=O)O)[C@@H](O)[C@H](O)[C@H]7O)C(C)(C)[C@@H]6CC[C@@]5(C)[C@]3(C)CC4)O[C@@H]2CO)[C@H](O)[C@H](O)[C@H]1O	inactive
COc1cccc(S(=O)(=O)N[C@@H]2C=C[C@@H](CC(=O)NC3CCC3)O[C@H]2CO)c1	inactive
COCC(=O)N1CC[C@]2(CC1)CN([C@H](CO)c1c2c2ccc(cc2n1C)OC)C(=O)Nc1ccccc1F	inactive

Compound	cytotoxicity call
C[C@H]1CN([C@@H](C)CO)C(=O)c2ccccc2-c2ccccc2CO[C@@H]1CN(C)C(=O)Nc1cccc(F)c1	inactive
C[C@@H]1O[C@@H](O[C@H]2[C@H](O[C@H]3[C@H](O)[C@@H](C(=O)O)O[C@@H](O[C@H]4CC[C@]5(C)[C@H]6CC[C@]78OC[C@@]9(CCC(C)(C)C[C@@H]97)[C@H](O)C[C@@]8(C)[C@]6(C)CC[C@H]5C4(C)C)[C@@H]3OC3O[C@H](CO)[C@@H](O)[C@H](O)[C@H]3O)O[C@H](CO)[C@H](O)[C@@H]2O)[C@H](O)[C@H](O)[C@H]1O (some centres undefined)	active
C[C@@H]1CN([C@H](C)CO)S(=O)(=O)c2ccc(-c3cncnc3)cc2O[C@H]1CN(C)C(=O)Cc1ccncc1	inactive
Cc1noc(C)c1S(=O)(=O)Nc1ccc2c(c1)CC(=O)N([C@H](C)CO)C[C@H](C)[C@@H](CN(C)Cc1ccc(-c3ccccc3)cc1)O2	active
COc1ccc(NC(=O)Nc2ccc3c(c2)C(=O)N([C@@H](C)CO)C[C@H](C)[C@@H](CN(C)C(=O)c2ccccc2)OCCCC[C@H](C)O3)cc1	inactive
C[C@H](CO)N1C[C@H](C)[C@@H](CN(C)Cc2ccc(C(F)(F)F)cc2)Oc2c(NC(=O)Nc3ccc(F)cc3)cccc2C1=O	inactive
COc1ccc(S(=O)(=O)Nc2ccc3c(c2)C(=O)N([C@H](C)CO)C[C@H](C)[C@@H](CN(C)Cc2ccc(Cl)c(Cl)c2)O3)cc1	inactive
C[C@@H]1CN([C@H](C)CO)C(=O)c2cccc(NC(=O)Nc3ccccc3)c2O[C@@H]1CN(C)Cc1ccc(C(F)(F)F)cc1	inactive
N[C@@H]1CC[C@@H](c2ccc(Cl)c(Cl)c2)c2ccccc21	active
C[C@@H]1CN([C@H](C)CO)S(=O)(=O)c2ccc(/C=C/c3ccccc3)cc2O[C@H]1CN(C)C(=O)Nc1cc(F)ccc1F	active
CO/N=C1\C[C@]2(C[C@@H]3C[C@@H](C/C=C(\C)C[C@@H](C)/C=C/C=C4\CO[C@@H]5[C@H](O)C(C)=C[C@@H](C(=O)O3)[C@]45O)O2)O[C@H](/C(C)=C/C(C)C)[C@H]1C	active
NNC(=O)[C@H]1C[C@H]2C[C@@H]1C[C@@H]2C(=O)NN	inactive
C[C@@H]1CN([C@@H](C)CO)C(=O)c2cc(NS(=O)(=O)c3ccc(Cl)cc3)ccc2O[C@H]1CN(C)Cc1ccc(Oc2ccccc2)cc1	inactive
CC1(C)CCC(c2ccc(Cl)cc2)=C(CN2CCN(c3ccc(C(=O)NS(=O)(=O)c4ccc(N[C@@H](CCN5CCOCC5)CSc5ccccc5)c(S(=O)(=O)C(F)(F)F)c4)cc3)CC2)C1	active
C[C@H](CO)N1C[C@H](C)[C@@H](CN(C)Cc2ccc(-c3ccccc3)cc2)Oc2ccc(NC(=O)Nc3ccc(C(F)(F)F)cc3)cc2CC1=O	active
O=C(CCCCCNC(=O)OCCCOc1ccc(C2=N[C@]3(Cc4ccccc4)C(=O)N(Cc4ccccc4)Cc4ccccc4[C@@H]3O2)cc1)NO	inactive
C[C@@H]1CCCCO[C@H](CN(C)Cc2ccc(Cl)c(Cl)c2)[C@@H](C)CN([C@H](C)CO)C(=O)c2cc(NS(=O)(=O)c3ccc(Cl)cc3)ccc2O1	inactive
COc1ccc(S(=O)(=O)Nc2ccc3c(c2)CC(=O)N([C@H](C)CO)C[C@H](C)[C@@H](CN(C)Cc2ccc(Cl)c(Cl)c2)O3)cc1	inactive
C[C@@H]1CN([C@@H](C)CO)C(=O)Cc2cc(NC(=O)Nc3ccc4c(c3)OCO4)ccc2O[C@@H]1CN(C)Cc1ccc(C(F)(F)F)cc1	inactive
C[C@H]1O[C@@H](O[C@H]2[C@@H](O)C[C@H](O[C@H]3[C@@H](O)C[C@H](O[C@H]4CC[C@@]5(C)[C@H](CC[C@@H]6[C@@H]5C[C@@H](O)[C@@]5(C)[C@@H](C7=CC(=O)OC7)CC[C@]65O)C4)O[C@@H]3C)O[C@@H]2C)C[C@H](O)[C@@H]1O	active
COc1ccc2c3c(n(c2c1)C)[C@@H](CO)N(C[C@]13CCN(CC1)C(=O)c1ccccc1F)C(=O)Nc1ccc(cc1)F	inactive
C[C@@H]1CN([C@H](C)CO)C(=O)c2cc(NC(=O)Nc3ccc(F)cc3)ccc2O[C@@H]1CN(C)Cc1ccc(C(=O)Nc2ccccc2N)cc1	inactive

Compound	cytotoxicity call
CC(C)NC(=O)N[C@H]1C=C[C@H](CC(=O)NCCN2CCCC2)O[C@H]1CO	inactive
C[C@@H]1CN([C@H](C)CO)C(=O)Cc2cc(NC(=O)Nc3ccccc3)ccc2O[C@@H]1CN(C)Cc1ccc(Cl)c(Cl)c1	active
Cn1c(=O)c2c(nc(SCSc3nc4c(c(=O)n(C)c(=O)n4C)n3C)n2C)n(C)c1=O	inactive
C[C@@H]1CN([C@@H](C)CO)C(=O)Cc2cc(NS(=O)(=O)c3ccc(Cl)cc3)ccc2O[C@H]1CN(C)Cc1ccc(-c2ccccc2)cc1	active
C[C@H](CO)N1C[C@H](C)[C@@H](CN(C)Cc2ccc(C(=O)O)cc2)Oc2c(NS(=O)(=O)c3cn(C)cn3)cccc2C1=O	inactive
C[C@H](CO)N1C[C@H](C)[C@@H](CN(C)C(=O)CCCN(C)C)OCCCC[C@H](C)Oc2ccc(NC(=O)Nc3ccc(C(F)(F)F)cc3)cc2C1=O	inactive
C[C@H](CO)N1C[C@H](C)[C@H](CN(C)CC2CCCCC2)Oc2c(NC(=O)Nc3ccc(F)cc3)cccc2C1=O	inactive
C[C@H]1CN([C@@H](C)CO)C(=O)c2cccc(NC(=O)Nc3ccc(C(F)(F)F)cc3)c2O[C@H]1CN(C)Cc1ccc(-c2ccccc2)cc1	inactive
COc1ccc(NC(=O)Nc2cccc3c2O[C@@H](CN(C)C(=O)Nc2ccc(C(F)(F)F)cc2)[C@@H](C)CN([C@@H](C)CO)C3=O)cc1	inactive
O=C(C[C@H]1C[C@@H]2c3cc(NC(=O)Nc4ccc(C(F)(F)F)cc4)ccc3O[C@@H]2[C@H](CO)O1)NCc1cc(F)ccc1F	inactive
C[C@@H]1CN([C@H](C)CO)C(=O)c2c(c3ccccc3n2C)-c2ccccc2CO[C@@H]1CN(C)Cc1ccc(F)cc1	inactive
Cc1nc2cc(C)c(C)cc2s1	inactive
C[C@H]1CN([C@@H](C)CO)C(=O)c2cc(NC(=O)Cn3cnnn3)ccc2O[C@H]1CN(C)C(=O)Nc1ccc(C(F)(F)F)cc1	inactive
Cc1noc(C)c1S(=O)(=O)Nc1ccc2c(c1)CC(=O)N([C@@H](C)CO)C[C@H](C)[C@@H](CN(C)Cc1ccc(-c3ccccc3)cc1)O2	inactive
Cc1ccc(S(=O)(=O)N(C)C[C@@H]2Oc3ccc(NS(=O)(=O)c4cccs4)cc3CC(=O)N([C@@H](C)CO)C[C@@H]2C)cc1	inactive
CC(C)(C)NC(=O)C[n+]1cccc(/C=N/O)c1	inactive
C[C@@H]1CCCCO[C@H](CN(C)Cc2ccc(Cl)c(Cl)c2)[C@@H](C)CN([C@H](C)CO)C(=O)c2cc(NC(=O)C3CCCCC3)ccc2O1	inactive
COc1ccc(C#Cc2ccc3c(c2)[C@]2(C(=O)N3)[C@H](c3ccccc3OCCO)N3[C@H](c4ccccc4)[C@H](c4ccccc4)OC(=O)[C@H]3[C@@H]2C(=O)O)cc1	inactive
C[C@@H]1CCCCO[C@H](CN(C)CC2CCCCC2)[C@H](C)CN([C@H](C)CO)C(=O)c2cc(NC(=O)c3ccccc3)ccc2O1	inactive
CN(Cc1ccc(/C=C/C(=O)Nc2ccc(-c3cccs3)cc2N)cc1)CC12CC3CC(CC(C3)C1)C2	inactive
